# RAD54 inh – RAD54 (human) branch migration inhibition; Q92698; RAD54 Holliday junction branch migration, FAM/BHQ fluorescence; inhibition, % at 10.4 µM; hit rate 0.14% among 360,000; AID 602329;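 active = mean normalized replicate activity at least 40 and at least half of replicates scoring 40 or more; inconclusive = only one of the two criteria met; inactive = mean below 40 and under half of replicates reaching 40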;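 also: 0% = median of neutral control wells and 100% = median of positive control wells; inhibitors cause a drop in the FAM fluorescence signal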
# AF4-AF9 inh – blocks AF4 peptide binding to human AF9. inhibition, % at 10 µM. hit rate 0.47% among 350,000. AlphaScreen, biotin-AF4 peptide binding to FLAG-AF9. P42568;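 active = every replicate reaching a set inhibition limit, whatever the replicate mean, cut at about 25% in these data; inconclusive = mean inhibition reaches that limit but some replicates miss it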;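 also: 0% = plate neutral control median and 100% = total signal loss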
# Target sequence (P42568 whole entry, looked up): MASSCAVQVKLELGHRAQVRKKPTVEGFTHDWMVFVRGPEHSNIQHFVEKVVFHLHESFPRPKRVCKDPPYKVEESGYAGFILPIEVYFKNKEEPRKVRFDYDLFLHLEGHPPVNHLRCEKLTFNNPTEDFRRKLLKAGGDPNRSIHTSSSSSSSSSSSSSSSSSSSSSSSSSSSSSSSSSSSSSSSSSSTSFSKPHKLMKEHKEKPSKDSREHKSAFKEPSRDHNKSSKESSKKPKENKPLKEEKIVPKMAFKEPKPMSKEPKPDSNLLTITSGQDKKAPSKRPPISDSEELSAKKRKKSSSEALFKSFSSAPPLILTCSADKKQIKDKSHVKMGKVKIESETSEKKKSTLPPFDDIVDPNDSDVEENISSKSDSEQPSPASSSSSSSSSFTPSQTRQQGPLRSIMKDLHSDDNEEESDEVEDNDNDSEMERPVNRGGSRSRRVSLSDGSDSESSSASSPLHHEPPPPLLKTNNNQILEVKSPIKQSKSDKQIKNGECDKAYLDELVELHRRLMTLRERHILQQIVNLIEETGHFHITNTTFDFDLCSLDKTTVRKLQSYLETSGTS
# DENV2 CPE – protects cells from dengue virus 2 cytopathic effect. DENV2-infected cells, cytopathic effect rescue, plate reader. CPE inhibition, % at 9.99 µM. hit rate 1.7% among 350,000. AID 651640; in the data active = CPE inhibition above about 20%, passing the limit was not always enough; inconclusive = no clear call, values can overlap the other calls; tested in BHK-21 cells;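 also: 0% = median of neutral control wells and 100% = median of positive control wells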
# RAD52 inh – inhibitors of human RAD52 DNA annealing; P43351; inhibition, % at 18.7 µM; recombinant RAD52 DNA annealing, FRET fluorescence; hit rate 0.46% among 360,000;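 active = every replicate showing at least 50% inhibition; inconclusive = mean inhibition at least 50% but not in every replicate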
# dFosB activator – mouse delta FosB homodimer activation; P13346; hit rate 0.99% among 340,000; purified delta FosB, TAMRA-CDK5 oligo fluorescence polarization; percent of positive-control signal above neutral wells; activation, % at 25 µM; AID 493131;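 active = mean activation above about 17%, with every replicate also reaching it, limit read from the data, passing the limit was not always enough; inconclusive = only one of the two conditions met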
# INS-1E GSIS act – GLuc luminescence reporter in INS-1E cells, primary screen for activators of glucose-dependent secretion of insulin. INS-1E GLuc reporter insulin secretion, 2-3 h. activation, % at 16.6 µM. hit rate 0.61% among 370,000;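 active = lowest replicate activation of at least 40%, so every replicate reaches that level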;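 also: 0% = median of neutral control wells and 100% = median of IBMX positive control wells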
# An asterisk follows results filed as active; i = inactive; u = inconclusive; x = no result given; ! = not active in a repeat. Sampled rows, rich in hits. Any-hit rate of the full collection: about 3.1%.
SMILES,RAD54 inh,AF4-AF9 inh,DENV2 CPE,RAD52 inh,dFosB activator,INS-1E GSIS act
CN1C2CCC1/C(=C/c1cccn1C)C(=O)/C2=C\c1cccn1C,i,43*,u,i,4,-6
O=C1N[C@H](c2ccccc2)COCc2cn(nn2)CC[C@@H]1Cc1ccc(C(F)(F)F)cc1,x,x,x,x,x,11
O=C(c1ccco1)N1N=C(C2CCCCC2)CC1(O)C(F)(F)F (stereo not drawn),x,0,7,-1,0,52*
CCCC(=O)Nc1ccc2c(c1)OC[C@@H](C)N(C(=O)CN1CCOCC1)C[C@@H](C)[C@H](OC)CN(C)C2=O,2,-3,21*,7,x,3
COc1ccc(CCN=C(N)NS(=O)(=O)c2ccc(C)c(C)c2)cc1OC,-1,-1,-2,-9,-4,91*
COc1cc(C2C(=O)c3ccccc3C2=O)ccc1O,-3,0,-3,-23,-6,15
C[C@@H]1CN([C@H](C)CO)C(=O)c2cc(C3=CCCCC3)cnc2O[C@@H]1CN(C)C(=O)Cc1cccnc1,-1,-1,56*,7,x,5
COc1ccc(-c2cnc3c(c2)C(=O)N([C@@H](C)CO)C[C@H](C)[C@@H](CN(C)C)O3)cc1,7,-15,u,13,x,12
CNC[C@@H]1Oc2cc(-c3cccc(C(=O)N(C)C)c3)ccc2S(=O)(=O)N([C@@H](C)CO)C[C@H]1C,-12,1,5,-26,x,-6
COC(=O)[C@H]1[C@H](CO)[C@H]2Cn3c(cccc3=O)[C@H]2N1C(=O)C1CCC1,16,-1,-4,8,x,14
CN(C)C(=O)c1ccc(-c2ccc3c(c2)[C@H]2[C@H](CCN2C(=O)c2ccccn2)[C@H](CO)N3C)cc1,3,x,-6,x,x,-17
COc1ccc2c3c([nH]c2c1)[C@H](CO)N(C(=O)C1CCC1)CC31CCN(Cc2nccs2)CC1,x,-4,41*,-5,x,2
Cc1[nH]c2ccccc2c1CC(=O)Nc1ccc(N(C)c2cccnc2)c(-c2cccc(Cl)c2)c1,x,x,43*,-2,x,-20
O=C(c1cccnc1)N1CCCCN2[C@H](CO)[C@@H](c3ccc(C#Cc4cccnc4)cc3)[C@H]2C1,2,-4,25*,x,x,8
COc1ccc(NC(=O)N(C)C[C@@H]2Oc3ccc(NC(=O)Nc4c(C)noc4C)cc3CC(=O)N([C@@H](C)CO)C[C@H]2C)cc1,0,-6,-6,13,x,9
CC(C)C(N)c1csc(Nc2nncc3ccccc23)n1 (stereo not drawn),30,0,-4,13,x,x
COc1ccc2c3c(n(C)c2c1)[C@H](CO)NCC31CN(Cc2ccccc2F)C1,x,54*,1,x,x,26
CN1[C@@H]2Cn3c(ccc(-c4ccc(F)cc4)c3=O)[C@H]1[C@@H](C(=O)N1CCCCC1)[C@@H]2CO,-6,1,10,2,x,18
NS(=O)(=O)c1ccc(CCNc2nn3c(-c4cccc(OC(F)(F)F)c4)cnc3s2)cc1,-12,-3,-2,11,x,143*
CCC/C(=C1/c2ccccc2C(=O)N1c1ccccc1)c1ccc(O[C@@H]2CCCCO2)cc1,7,9,37*,-40,-12,-1
Cc1ccccc1S(=O)(=O)N1CC(=O)N2[C@H](CO)[C@@H](c3ccc(C#CCN(C)C)cc3)[C@H]2C1,x,3,43*,0,x,-4
CN(C)C(=O)[C@@H]1[C@@H](CO)[C@@H]2Cn3c(ccc(C4=CCCC4)c3=O)[C@H]1N2CC1CCCC1,x,1,-8,4,x,-1
COCC(=O)N(C)C[C@H]1Oc2ncc(-c3ccc(C#N)cc3)cc2C(=O)N([C@@H](C)CO)C[C@@H]1C,-2,-1,-2,6,x,2
O=C(NCc1ccccc1)NC(=O)c1ccc(Cl)cc1,-16,-1,0,-12,-7,3
CC(C)NC(=O)N1[C@@H](CO)[C@@H]2c3ccccc3N(C(=O)Nc3ccc(Cl)cc3)C[C@@H]21,0,-1,-3,-15,x,-13
SMILES,RAD54 inh,AF4-AF9 inh,DENV2 CPE,RAD52 inh,dFosB activator,INS-1E GSIS act
C[C@H](NC(=O)C[C@@H]1C[C@H]2c3cc(NC(=O)NC4CCCCC4)ccc3O[C@H]2[C@H](CO)O1)c1ccccc1,-8,2,9,-8,x,2
CNC[C@H]1OCCCC[C@@H](C)Oc2ccc(NC(=O)Nc3cccc4ccccc34)cc2C(=O)N([C@@H](C)CO)C[C@H]1C,-3,10,u,-139,x,-4
CCc1nc2ccc(C(=O)NCCCN3CCCC3=O)cn2c1N(C)CCC(C)C,-4,0,-2,-10,x,0
COc1ccc(CN(C)C[C@@H]2OCCCC[C@@H](C)Oc3ccc(NC(=O)Nc4ccc(C(F)(F)F)cc4)cc3C(=O)N([C@H](C)CO)C[C@@H]2C)cc1,-9,1,2,42,x,5
Cc1noc(C)c1NC(=O)N(C)C[C@H]1Oc2ccc(NC(=O)Cc3ccccc3)cc2CC(=O)N([C@@H](C)CO)C[C@@H]1C,-8,-2,-3,77*,x,6
CCc1c(C)nc2cc(-c3ccccc3)[nH]n2c1=O,-2,1,-4,-17,-3,-1
CO[C@@H]1CN(C)C(=O)c2cc(NC(C)=O)ccc2OC[C@H](C)N(Cc2ccncc2)C[C@@H]1C,9,-4,-2,1,x,7
CC(=O)c1ccc(Nc2cc(C)nc3ccccc23)cc1,x,-1,1,-11,-17,-10
CN(C)C(=O)C[C@@H]1C=C[C@H](NC(=O)C2CC2)[C@H](CO)O1,6,0,1,-11,x,2
COc1ccc2c3c([nH]c2c1)[C@H](CO)N(Cc1ccccc1)CC31CN(S(=O)(=O)c2ccc(C)cc2)C1,x,2,36*,-13,x,7
COCC#Cc1ccc2c(c1)O[C@@H](CN(C)Cc1ccncc1)[C@@H](C)CN([C@@H](C)CO)S2(=O)=O,-4,0,22*,4,x,1
CCS(=O)(=O)N1N=C(c2ccc(NS(C)(=O)=O)cc2)CC1c1ccccc1 (stereo not drawn),-6,x,x,x,46*,11
CCCNC(=O)N1C[C@@H]2N[C@H](C1)C2c1ccc(-c2ccc(OC)cc2)cc1 (stereo partly drawn),x,x,32*!,x,x,-14

# Screening results: PubChem BioAssay, Broad Institute
